Calls of active or inactive are those of the source.
Experiments:
[1] = E. coli DRC41 culture turbidity changes, primary screen, E. coli filamentation inducer project, strain DRC41, OD650, 48 h (AID 1152);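 note: E. coli MC1000 strain DRC41 lacking acrAB efflux pump and sulA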; settings: E. coli DRC41 (acrAB sulA), higher = more signal, called active from +8 up or from −8 down
[2] = small-molecule binders of probe aLefty1, primary screen, biochemical, small-molecule microarray, 635/667 nm fluorescence (AID 1153); settings: higher = more signal;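 note: score merges spot fluorescence with signal-to-noise ratio from the scanned slide images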
[3] = PSAC antagonists in infected red cells, primary screen, cell-based, P. falciparum Indochina, OD700, 1 h (AID 1154); settings: P. falciparum Indochina infected RBC osmotic lysis, higher = more signal, called active from +8 up or from −8 down
[4] = PSAC antagonists in infected red cells, primary screen, cell-based, P. falciparum Indochina, OD700, 2 h (AID 1155);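 note: lysis reports solute entry through the parasite surface anion channel PSAC; channel blockers reduce lysis of infected cells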; settings: P. falciparum Indochina infected erythrocytes, osmotic lysis OD700; higher = more signal, called active from +8 up or from −8 down
[5] = osmotic lysis modulators in infected erythrocytes, primary screen, PSAC antagonist project, cell-based, P. falciparum Indochina, OD700, 3 h (AID 1156); settings: higher = more signal, called active from +8 up or from −8 down
[6] = PSAC antagonists in infected red cells, primary screen, cell-based, P. falciparum Indochina, OD700, 18 h (AID 1157); settings: P. falciparum Indochina infected erythrocytes, osmotic lysis OD700, 18 h; higher = more signal, called active from +8 up or from −8 down
[7] = modulators of S6 phosphorylation in cells, primary screen, cell-based, A549, cytoblot, luminescence, serum-stimulated (AID 1158); settings: A549 phospho-S6 cytoblot, 5 h, higher = more signal;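 note: serum-stimulated A549 lung adenocarcinoma cells; signal is phosphorylated S6 detected by cytoblot immunostaining with HRP secondary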
[8] = biological target: NADPH oxidase 2 (Homo sapiens) (UniProt P04839); experiment: NOX2-dependent H2O2 signal modulators, primary screen, NOX inhibitor project, cell-based, HEK293-NOX2, PMA-stimulated, Amplex Red fluorescence (AID 1159); settings: 45 min, higher = more signal, called active from +8 up or from −8 down; note: test concentration not given here
Chain of NADPH oxidase 2 (Homo sapiens) (P04839 whole entry, looked up): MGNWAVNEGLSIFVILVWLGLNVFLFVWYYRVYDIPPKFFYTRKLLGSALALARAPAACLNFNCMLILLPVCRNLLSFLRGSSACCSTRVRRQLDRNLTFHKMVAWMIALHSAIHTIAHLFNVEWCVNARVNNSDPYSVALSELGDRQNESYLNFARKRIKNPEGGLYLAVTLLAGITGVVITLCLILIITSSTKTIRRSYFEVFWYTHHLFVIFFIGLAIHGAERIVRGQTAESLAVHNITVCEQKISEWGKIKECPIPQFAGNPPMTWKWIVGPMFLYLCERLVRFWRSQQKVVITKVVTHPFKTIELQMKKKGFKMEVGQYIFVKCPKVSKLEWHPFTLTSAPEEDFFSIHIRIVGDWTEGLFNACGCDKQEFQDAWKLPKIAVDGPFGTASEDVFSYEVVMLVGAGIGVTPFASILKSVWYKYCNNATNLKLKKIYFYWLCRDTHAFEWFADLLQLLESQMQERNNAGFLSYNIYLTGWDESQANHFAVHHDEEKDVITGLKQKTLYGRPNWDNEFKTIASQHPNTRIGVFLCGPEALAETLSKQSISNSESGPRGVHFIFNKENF

[9] = biological target: NADPH oxidase 4 (Homo sapiens) (UniProt Q9NPH5); experiment: NOX4-dependent H2O2 signal modulators, primary screen, NOX inhibitor project, cell-based, HEK293-NOX4, tetracycline-induced, Amplex Red fluorescence (AID 1160); settings: 45 min, higher = more signal, called active from +8 up or from −8 down
Chain of NADPH oxidase 4 (Homo sapiens) (Q9NPH5 whole entry, looked up): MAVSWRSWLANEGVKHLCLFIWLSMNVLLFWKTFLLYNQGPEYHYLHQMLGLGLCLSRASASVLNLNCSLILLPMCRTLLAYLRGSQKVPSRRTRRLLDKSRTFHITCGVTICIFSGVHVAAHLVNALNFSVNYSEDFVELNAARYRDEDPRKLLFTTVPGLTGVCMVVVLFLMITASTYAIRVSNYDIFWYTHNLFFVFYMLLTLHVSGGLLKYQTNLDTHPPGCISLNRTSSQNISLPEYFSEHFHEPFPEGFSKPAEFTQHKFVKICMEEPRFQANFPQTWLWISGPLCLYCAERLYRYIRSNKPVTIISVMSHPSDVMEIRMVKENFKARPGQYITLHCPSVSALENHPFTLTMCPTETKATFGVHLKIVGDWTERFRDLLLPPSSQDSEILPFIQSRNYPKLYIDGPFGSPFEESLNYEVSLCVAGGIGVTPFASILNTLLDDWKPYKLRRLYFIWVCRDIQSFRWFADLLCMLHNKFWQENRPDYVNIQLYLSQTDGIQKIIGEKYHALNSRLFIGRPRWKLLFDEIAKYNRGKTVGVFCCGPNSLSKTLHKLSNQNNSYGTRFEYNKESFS

[10] = biological target: NADPH oxidase 5 (Homo sapiens) (UniProt Q96PH1); experiment: NOX5-dependent H2O2 signal modulators, primary screen, NOX inhibitor project, cell-based, HEK293-NOX5, Amplex Red fluorescence (AID 1161); settings: HEK293-NOX5, ionomycin, 45 min, higher = more signal
Chain of NADPH oxidase 5 (Homo sapiens) (Q96PH1 whole entry, looked up): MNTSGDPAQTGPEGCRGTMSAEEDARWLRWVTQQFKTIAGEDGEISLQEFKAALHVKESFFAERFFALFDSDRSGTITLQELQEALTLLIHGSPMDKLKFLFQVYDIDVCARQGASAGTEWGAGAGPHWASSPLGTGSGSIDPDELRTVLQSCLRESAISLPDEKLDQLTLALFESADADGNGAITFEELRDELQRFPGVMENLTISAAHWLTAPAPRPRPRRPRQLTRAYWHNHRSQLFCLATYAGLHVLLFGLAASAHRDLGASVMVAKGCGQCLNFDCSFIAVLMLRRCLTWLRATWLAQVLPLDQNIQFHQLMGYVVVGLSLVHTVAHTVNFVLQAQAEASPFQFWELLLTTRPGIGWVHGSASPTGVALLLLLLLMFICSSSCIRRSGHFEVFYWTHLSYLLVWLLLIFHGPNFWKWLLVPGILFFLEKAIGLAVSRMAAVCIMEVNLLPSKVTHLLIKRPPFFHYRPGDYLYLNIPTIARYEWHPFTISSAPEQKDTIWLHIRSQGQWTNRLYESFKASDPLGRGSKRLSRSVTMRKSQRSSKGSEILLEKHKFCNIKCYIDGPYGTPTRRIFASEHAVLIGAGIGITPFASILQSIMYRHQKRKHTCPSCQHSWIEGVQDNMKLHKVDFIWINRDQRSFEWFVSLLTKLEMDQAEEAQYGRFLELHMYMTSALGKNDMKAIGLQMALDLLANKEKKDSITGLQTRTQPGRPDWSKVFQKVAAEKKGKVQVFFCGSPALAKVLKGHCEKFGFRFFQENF

| SMILES | z-score [1] | composite z-score [2] | z-score [3] | z-score [4] | z-score [5] | z-score [6] | z-score [7] | z-score [8] | z-score [9] | z-score [10] |
| --- | --- | --- | --- | --- | --- | --- | --- | --- | --- | --- |
| Cc1ccc(S[C@]2(C(=O)NCc3ccccc3)CC(=O)N(C(C)C)[C@@H]2c2ccc(CO)cc2I)cc1 | 0.0841 (inactive) | 0.33 | 5.42 (inactive) | 1.19 (inactive) | 0.121 (inactive) | 0.301 (inactive) | 0.0741 | 2.05 (inactive) | -1.1 (inactive) | -0.199 |
| O=C1OCC=C[C@H]2OC34C=CCN(c5ccc(Cl)cc5)C(=O)[C@H]3N(CCCCCO)C(=O)[C@@H]4[C@@H]12 (stereo not given in full) | 0.553 (inactive) | 0.0927 | 2.47 (inactive) | 0.622 (inactive) | 0.871 (inactive) | 0.502 (inactive) | -0.646 | 1.95 (inactive) | 0.525 (inactive) | 2.87 |
| CC1CC/C=C\[C@H]2OC34C=CCN(C(C)C)C(=O)[C@H]3N(CCCCCO)C(=O)[C@@H]4C2C(=O)O1 (stereo not given in full) | 0.881 (inactive) | -0.15 | -0.54 (inactive) | 0.0524 (inactive) | 0.66 (inactive) | 0.427 (inactive) | -0.61 | 0.745 (inactive) | -0.338 (inactive) | 1.05 |
| COCCOC(=O)N1C(=O)[C@@]2(c3cc(C#CCNC(N)=O)ccc31)[C@H](C(=O)N1CCCCCCC1)[C@H]1C(=O)O[C@H](c3ccccc3)[C@H](c3ccccc3)N1[C@@H]2c1ccc(O)cc1 | -0.455 (inactive) | -0.0945 | -0.0508 (inactive) | -0.164 (inactive) | -0.271 (inactive) | 0.0404 (inactive) | 0.0746 | 2.56 (inactive) | 0.475 (inactive) | 1.73 |
| Cc1c(NC(=O)/C(C#N)=C/C=C/c2ccc(N(C)C)cc2)c(=O)n(-c2ccccc2)n1C | 0.504 (inactive) | 0.628 | 16.3 (active) | 2.8 (inactive) | -0.164 (inactive) | 0.89 (inactive) | -0.466 | -2.41 (inactive) | -1.51 (inactive) | -0.807 |
| O=c1cccc(-c2ccc(C(F)(F)F)cc2)o1 | -1.06 (inactive) | -0.103 | 20.1 (active) | 3.36 (inactive) | -1.13 (inactive) | 1.1 (inactive) | -0.564 | 0.584 (inactive) | -2.27 (inactive) | -0.246 |
| NC(=O)NCC#Cc1ccc2c(c1)[C@]1(C(=O)N2)[C@H](c2ccc(O)cc2)N2[C@H](c3ccccc3)[C@H](c3ccccc3)OC(=O)[C@H]2[C@@H]1C(=O)Nc1nc2ccccc2s1 | 0.589 (inactive) | 0.127 | 3.28 (inactive) | 2.86 (inactive) | 0.904 (inactive) | 2.09 (inactive) | 0.0298 | 0.0666 (inactive) | -1.01 (inactive) | 0.17 |
| COC(=O)[C@@]1(Cc2ccccc2)[C@H]2c3cc(C(=O)N4CCCC4)n(C[C@H](O)CO)c3C[C@H]2CN1C(=O)c1ccccc1 | -1.22 (inactive) | -0.165 | 0.975 (inactive) | 0.192 (inactive) | 0.218 (inactive) | 0.592 (inactive) | -0.26 | 0.223 (inactive) | -0.303 (inactive) | -1.45 |
| COCCOC(=O)N1C(=O)[C@@]2(c3cc(C#CC4=CCCCC4)ccc31)[C@H](C(=O)N1CCN(c3ncccn3)CC1)[C@H]1C(=O)O[C@H](c3ccccc3)[C@H](c3ccccc3)N1[C@@H]2c1ccc(O)cc1 | -0.386 (inactive) | 0.315 | 1.65 (inactive) | 1.5 (inactive) | 0.116 (inactive) | 0.824 (inactive) | 1.13 | 1.11 (inactive) | 0.482 (inactive) | 1.2 |
| COc1ccc(NN2C(C(O)c3ccco3)C=CC3C(=O)N(C4CCCCC4)C(=O)C32)cc1 (stereo not given) | -0.636 (inactive) | 0.364 | 2.54 (inactive) | 0.143 (inactive) | 0.546 (inactive) | 0.0933 (inactive) | -0.686 | -0.19 (inactive) | -0.842 (inactive) | -1.1 |
| COc1ccc(C(O)C2C=CC3C(=O)N(c4ccccc4)C(=O)C3N2Nc2ccccc2)cc1OCc1ccccc1 (stereo not given) | -1.1 (inactive) | 0.0924 | 3.82 (inactive) | 1.49 (inactive) | 0.421 (inactive) | 1.1 (inactive) | -1.39 | -1.19 (inactive) | -3.65 (inactive) | -2.48 |
| Cc1ccc(S[C@]2(C(=O)NCC(F)(F)F)CC(=O)N(Cc3ccccc3)[C@@H]2c2ccc(CO)cc2)cc1 | -0.009 (inactive) | 0.0413 | 1.6 (inactive) | -0.821 (inactive) | 1.56 (inactive) | -1.73 (inactive) | 1.98 | -0.599 (inactive) | 0.488 (inactive) | -1.68 |
| CC(C)c1ccc(NN2C(C(O)c3ccco3)C=CC3C(=O)N(c4ccccc4)C(=O)C32)cc1 (stereo not given) | -0.302 (inactive) | 0.409 | 6.96 (inactive) | 1.93 (inactive) | 0.626 (inactive) | 1.29 (inactive) | -0.694 | -1.67 (inactive) | -1.95 (inactive) | -1.88 |
| COC(=O)[C@@]1(Cc2ccc(OC)cc2)[C@H]2c3cc(C(=O)N(C)C)n(Cc4ccccc4)c3C[C@H]2CN1C(=O)c1ccccc1 | -1.25 (inactive) | 0.748 | 0.49 (inactive) | 0.194 (inactive) | -1.39 (inactive) | 0.594 (inactive) | 0.686 | -1.52 (inactive) | -1.09 (inactive) | 2.49 |
| C[C@@H](OCc1ccccc1)C1NC(=O)[C@@]23C(=O)N[C@@H](Cc4ccccc4)C2[C@H](C)[C@@]2(C)O[C@H]2C3/C=C/C/C=C\CNC(=O)CNC1=O (stereo not given in full) | -0.824 (inactive) | -0.012 | 1.53 (inactive) | 0.095 (inactive) | 0.543 (inactive) | -0.0634 (inactive) | -0.213 | 1.01 (inactive) | 1.32 (inactive) | 1.56 |
| O=C(CCCCCCC(=O)Nc1ccccc1)N/N=C/c1ccccc1 | -0.362 (inactive) | -0.24 | 24 (active) | 10.9 (active) | 0.0998 (inactive) | 0.992 (inactive) | -0.0886 | -0.3 (inactive) | -0.0411 (inactive) | -0.185 |
| CCOC(=O)C[C@H]1[C@H](OC(=O)c2ccccc2-c2ccccc2)[C@@H](NC(=O)CC(C)C)c2cc(OCCCO)ccc2N1C(=O)c1ccc2ccccc2n1 | -0.518 (inactive) | -0.192 | 11.9 (active) | 1.64 (inactive) | -0.0722 (inactive) | 0.598 (inactive) | -0.577 | -0.274 (inactive) | 1.15 (inactive) | 1.51 |
| COC(=O)C1(Cc2ccccc2)C=C2C(=C(C(C)C)C(=O)C2C)CN1 (stereo not given) | -1.72 (inactive) | 0.276 | 2.03 (inactive) | 0.326 (inactive) | 1.42 (inactive) | 0.592 (inactive) | 0.128 | -0.862 (inactive) | -5.34 (inactive) | -4.04 |
| C[C@H]1ON(c2ccc(C(=O)OC(C)(C)C)cc2)[C@@H](c2ccc(O)cc2)[C@@H]1C(=O)N1C(=O)OC[C@@H]1c1ccccc1 | -0.569 (inactive) | -0.0023 | 3.71 (inactive) | 0.622 (inactive) | 0.166 (inactive) | 0.428 (inactive) | 0.433 | -0.414 (inactive) | -0.254 (inactive) | 0.718 |
| C=CC[C@@H](OC(=O)Nc1ccc(OC)cc1)c1ccc(OCCO)cc1 | -0.14 (inactive) | -0.0638 | 19.5 (active) | 3.12 (inactive) | -0.149 (inactive) | 0.894 (inactive) | 0.0966 | -4.11 (inactive) | -1.4 (inactive) | -2.78 |
